# Experimental data reported in PubChem BioAssay (NCATS).
# Inconclusive results are not listed. Where a call stands in place of a potency, no number is given. The source made the active and inactive calls. Unless noted, calls come from the whole dose curve; as a rule, active = well fitted curve in the direction sought with a large enough effect; inconclusive = small, poorly fitted or top-dose-only effect, or another doubt; inactive = no such curve, though single readings can be large; an effect the other way counts as inactive or inconclusive.
# What was measured:
# [1] = Primary qHTS for inhibitors of nuclear receptor binding SET domain protein 2 (NSD2) in an RCH-ACV wild type WT cells (2C) (AID 1645877); note: nearly all actives have a fitted effect of over 70% in size; note: potency is the fitted concentration of half-maximal effect
# [2] = target: Catechol O-methyltransferase (Homo sapiens) (UniProt P21964); test: Confirmatory Screen for Target Class Profiling of Small Molecule Inhibitors of Methyltransferases (AID 1745852; calls by dose curve; note: potency is the fitted concentration of half-maximal effect); details: MTase-Glo luminescence, SAH detection, recombinant enzyme; measured here: COMT max response; stronger effect = lower value
# [3] = target: Guanidinoacetate N-methyltransferase (Homo sapiens) (UniProt Q14353); test: as above; details: activity change, negative = inhibition: at 57.3 µM (top of the series) unless noted
# [4] = target: Nicotinamide N-methyltransferase (Homo sapiens) (UniProt P40261); test: as above; details: MTase-Glo luminescence, SAH detection, recombinant enzyme; measured here: NNMT max response; stronger effect = lower value
# [5] = target: Phenylethanolamine N-methyltransferase (Homo sapiens) (UniProt P11086); test: as above; details: MTase-Glo luminescence, SAH detection, recombinant enzyme; measured here: PNMT max response; stronger effect = lower value
# [6] = target: Glutathione peroxidase 1 (Homo sapiens) (UniProt P07203); test: Primary qHTS Assay for Inhibitors of Recombinant Selenoprotein Glutathione Peroxidase 1 (GPX1) (AID 1845191); note: nearly all actives have a fitted effect of over 65% in size
# How it was run: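 GR-coupled readout: NADPH consumption tracked by fluorescence, ex 340/em 450 nm, at t=0 and after 15 min at RT. Final mix 10 nM GPX1, 1 mM GSH, 0.5 mM CHP, 0.5 mM NADPH, 100 nM GR, 0.01% BSA, following 30 min enzyme–compound preincubation.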
# [7] = target: Phospholipid hydroperoxide glutathione peroxidase GPX4 (Homo sapiens) (UniProt P36969); test: Primary qHTS Assay for Inhibitors of Recombinant Selenoprotein Glutathione Peroxidase 4 (GPX4) (AID 1845192); note: nearly all actives have a fitted effect of over 65% in size
# How it was run: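 Steps: GPX4 plus compound, 30 min RT; add GR/GSH/NADPH master mix; start with cumene hydroperoxide; read 340/450 nm fluorescence at 0 and 15 min. Finals were 200 nM GPX4, 1 mM GSH, 0.5 mM CHP, 0.5 mM NADPH, 100 nM GR.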
# [8] = target: Luciferin 4-monooxygenase (Photinus pyralis) (UniProt P08659); test: Primary firefly luciferase (FLuc) qHTS assay for identification of artifact compounds. (AID 1845220); note: nearly all actives have a fitted effect of over 60% in size
# How it was run: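 Enzymatic FLuc inhibition assay: compounds pre-exposed to luciferin/ATP (10 uM each) for 15 min, then purified P. pyralis enzyme at 10 nM added. Read-out: luminescence at 5 min.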
# [9] = tested on: Nanoluciferase (engineered Oplophorus gracilirostris luciferase); test: Primary Nanoluciferase (NLuc) qHTS assay for identification of artifact compounds. (AID 1845222);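 note: NLuc secreted into diluted conditioned medium of S16 cells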
# How it was run: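 S16 cell supernatant NLuc, 1:55; cpds qHTS; 15 min RT dark; Nano-Glo substrate 1:100, 5 min; luminescence; Hill fit of % inhibition.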
# [10] = Primary fluorescence-based thiol-reactive (MSTI) qHTS assay for identification of artifact compounds. (AID 1845221); note: nearly all actives have a fitted effect of over 65% in size; note: potency is the fitted concentration of half-maximal effect;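 for activity change, negative = thiol reactive: thiol-reactive compounds lower the probe fluorescence signal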
# How it was run: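 Curve-fitted percent inhibition (4-parameter Hill) derived from fluorescence, Ex 525/Em 598 nm, scaled with Acetyl-MSTI and MSTI; 1 h incubation at room temperature.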
# [11] = Primary redox qHTS assay for identification of artifact compounds. (AID 1845223)
# How it was run: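 Redox-cycling detection via DTT (250 uM final) oxidation coupled to Amplex Red (25 uM)/HRP (250 mU/mL) in HBSS. 15 min preincubation plus 30 min after DTT, room temperature. Ex/Em 525/598 nm; 4-parameter Hill fit against DMSO and 10 uM DA3003.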
# [12] = target: Metallo-beta-lactamase type 2 (Klebsiella pneumoniae) (UniProt C7C422); test: qHTS to identify inhibitors of the New Delhi Metallo-beta-lactamase (NDM): assay validation screen against the NCATS LOPAC Collection (AID 1794843);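 note: nitrocefin turnover by NDM-1 measured as 485 nm absorbance at plateau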
# How it was run: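 NDM-1 at 2 nM final in 50 mM HEPES pH 7.0, 1 uM ZnSO4, 0.01% Tween20, preincubated with LOPAC compounds pinned in DMSO; 50 uM nitrocefin (stock) added. Hydrolysis read as absorbance at 485 nm in the plateau phase.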
# Sequence of Phenylethanolamine N-methyltransferase (Homo sapiens) (P11086 whole entry, looked up): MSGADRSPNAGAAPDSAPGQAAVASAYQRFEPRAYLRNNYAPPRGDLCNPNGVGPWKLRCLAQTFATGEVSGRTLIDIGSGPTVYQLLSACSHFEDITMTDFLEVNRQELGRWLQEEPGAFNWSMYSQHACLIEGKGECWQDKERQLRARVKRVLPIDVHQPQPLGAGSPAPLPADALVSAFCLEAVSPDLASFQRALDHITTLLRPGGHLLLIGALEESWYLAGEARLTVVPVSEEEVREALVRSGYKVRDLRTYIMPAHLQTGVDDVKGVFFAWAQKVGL
# Sequence of Catechol O-methyltransferase (Homo sapiens) (P21964 whole entry, looked up): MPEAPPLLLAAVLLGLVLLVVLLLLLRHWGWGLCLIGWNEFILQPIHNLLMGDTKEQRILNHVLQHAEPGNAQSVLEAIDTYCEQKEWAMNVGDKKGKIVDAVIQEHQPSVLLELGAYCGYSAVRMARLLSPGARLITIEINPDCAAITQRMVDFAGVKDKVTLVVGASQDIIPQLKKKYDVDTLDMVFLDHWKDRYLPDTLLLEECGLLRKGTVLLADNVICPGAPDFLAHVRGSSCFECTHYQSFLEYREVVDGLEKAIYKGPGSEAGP
# Sequence of Phospholipid hydroperoxide glutathione peroxidase GPX4 (Homo sapiens) (P36969 whole entry, looked up): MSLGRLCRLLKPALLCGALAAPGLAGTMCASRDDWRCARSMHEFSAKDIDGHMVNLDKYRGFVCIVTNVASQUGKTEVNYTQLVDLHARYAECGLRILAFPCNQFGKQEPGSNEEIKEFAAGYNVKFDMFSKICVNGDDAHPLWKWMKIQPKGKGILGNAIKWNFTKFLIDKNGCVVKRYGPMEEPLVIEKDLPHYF
# Sequence of Glutathione peroxidase 1 (Homo sapiens) (P07203 whole entry, looked up): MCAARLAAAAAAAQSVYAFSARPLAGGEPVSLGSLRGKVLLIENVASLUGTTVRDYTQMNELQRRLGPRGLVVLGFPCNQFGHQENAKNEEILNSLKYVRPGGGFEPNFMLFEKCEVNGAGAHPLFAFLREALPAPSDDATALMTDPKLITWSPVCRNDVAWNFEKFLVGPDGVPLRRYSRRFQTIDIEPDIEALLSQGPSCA
# Sequence of Nicotinamide N-methyltransferase (Homo sapiens) (P40261 whole entry, looked up): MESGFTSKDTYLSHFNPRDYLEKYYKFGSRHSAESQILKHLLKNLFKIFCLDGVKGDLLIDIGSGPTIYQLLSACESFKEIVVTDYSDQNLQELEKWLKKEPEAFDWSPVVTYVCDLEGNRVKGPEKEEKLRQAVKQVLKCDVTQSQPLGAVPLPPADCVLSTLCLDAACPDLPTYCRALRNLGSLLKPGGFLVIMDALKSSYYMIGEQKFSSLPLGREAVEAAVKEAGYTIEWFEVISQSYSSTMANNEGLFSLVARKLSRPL
# Sequence of Metallo-beta-lactamase type 2 (Klebsiella pneumoniae) (C7C422 whole entry, looked up): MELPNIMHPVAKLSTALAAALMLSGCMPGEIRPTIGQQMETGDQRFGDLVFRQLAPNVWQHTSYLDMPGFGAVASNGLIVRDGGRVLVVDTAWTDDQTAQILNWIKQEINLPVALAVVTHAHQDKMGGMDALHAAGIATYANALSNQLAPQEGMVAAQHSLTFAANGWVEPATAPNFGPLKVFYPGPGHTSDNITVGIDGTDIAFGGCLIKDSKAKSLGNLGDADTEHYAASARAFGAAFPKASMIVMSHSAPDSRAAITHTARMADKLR
smiles,measurement,setting,value
COc1cc(C(=O)OC[C@H]2O[C@@H](Oc3ccccc3/C=C/C(=O)O)[C@H](O)[C@@H](O)[C@@H]2O)cc(OC)c1OC,Potency,[1],inactive
same,activity,[2],-77.7%
same,"activity change, negative = inhibition",[3],-3.16% [at 29.8 µM]
same,activity,[4],-2.69%
same,activity,[5],-3.5%
same,Potency,[6],inactive
same,Potency,[7],inactive
same,Potency,[8],inactive
same,Potency,[9],inactive
CC/C=C\CCO[C@@H]1O[C@H](CO)[C@@H](O)[C@H](O)[C@H]1O,Potency,[1],inactive
same,activity,[2],-74.1%
same,"activity change, negative = inhibition",[3],0%
same,activity,[4],1.9%
same,activity,[5],0.287%
same,Potency,[6],inactive
same,Potency,[7],inactive
same,Potency,[8],inactive
same,Potency,[10],5.97 µM (active)
same,Potency,[9],inactive
same,Potency,[11],inactive
O=C(O)c1ccc(CN2CCC(CN[C@@H]3C[C@H]3c3ccccc3)CC2)cc1,Potency,[1],inactive
same,activity,[2],4.43%
same,"activity change, negative = inhibition",[3],-0.127%
same,activity,[4],-0.425%
same,activity,[5],5.38%
same,Potency,[6],inactive
same,Potency,[7],inactive
same,Potency,[10],inactive
same,Potency,[9],inactive
same,Potency,[11],inactive
Cc1nc([C@](C)(O)CO)sc1-c1cnc(N)c(O[C@H](C)c2cc(F)ccc2-n2nccn2)c1,Potency,[1],13.2 µM (active)
same,activity,[2],-59.6%
same,"activity change, negative = inhibition",[3],-0.524%
same,activity,[4],-12.8%
same,activity,[5],-10.9%
same,Potency,[7],inactive
same,Potency,[8],inactive
same,Potency,[10],inactive
same,Potency,[9],inactive
CN(C)c1nc(NC2CCC(NCCc3ccc(Br)cc3OC(F)(F)F)CC2)nc2ccccc12 (stereo not given),Potency,[1],2.58 µM (active)
same,activity,[2],-10.3%
same,"activity change, negative = inhibition",[3],-2.23%
same,activity,[4],-85%
same,activity,[5],-42.3%
same,Potency,[6],inactive
same,Potency,[7],inactive
same,Potency,[8],inactive
same,Potency,[9],inactive
same,Potency,[11],inactive
Cc1cc(O)c(-c2ccc([C@@H](C)CN(C)C)cc2)c2c1[nH]c(=O)c1sccc12,Potency,[1],0.0742 µM (active)
same,activity,[2],-22.7%
same,"activity change, negative = inhibition",[3],-6.59%
same,activity,[4],-64.6%
same,activity,[5],-48.7%
same,Potency,[6],inactive
same,Potency,[7],inactive
same,Potency,[8],inactive
same,Potency,[10],inactive
same,Potency,[9],inactive
same,Potency,[11],inactive
Cc1cc(Nc2ccc(NC(=O)c3ccc(Nc4ccnc5ccccc45)cc3)cc2)nc(N)n1,Potency,[1],0.817 µM (active)
same,activity,[2],-15.9%
same,Potency,[3],30.4 µM (active)
same,activity,[4],-17.6%
same,activity,[5],-11.7%
same,Potency,[7],inactive
same,Potency,[8],inactive
same,Potency,[9],inactive
same,Potency,[11],inactive
COc1cc(N2CCC(N3CCN(C)CC3)CC2)ccc1Nc1ncc(Cl)c(-c2c[nH]c3ccccc23)n1,Potency,[1],1.84 µM (active)
same,activity,[2],-23.6%
same,Potency,[3],24.1 µM (active)
same,activity,[4],-32.6%
same,activity,[5],-23.1%
same,Potency,[6],inactive
same,Potency,[7],inactive
same,Potency,[8],inactive
same,Potency,[9],inactive
c1cn2cc(-c3ccc4cn[nH]c4c3)nc(Nc3ccc(N4CCOCC4)cc3)c2n1,Potency,[1],0.409 µM (active)
same,activity,[2],-53.7%
same,Potency,[3],21.5 µM (active)
same,activity,[4],-49.6%
same,activity,[5],-53.5%
same,Potency,[6],inactive
same,Potency,[7],inactive
same,Potency,[9],inactive
same,Potency,[11],inactive
CC(C)[C@@](C)(O)[C@@H]1CN(c2nc(-c3[nH]nc4ncccc34)c(F)cc2Cl)CCN1,Potency,[1],4.59 µM (active)
same,activity,[2],-69%
same,Potency,[3],27.1 µM (active)
same,activity,[4],-56.9%
same,activity,[5],-65.1%
same,Potency,[6],inactive
same,Potency,[7],inactive
same,Potency,[8],inactive
same,Potency,[9],inactive
same,Potency,[11],inactive
CC[C@]1(O)CC2CN(CCc3c([nH]c4ccccc34)[C@@](C(=O)OC)(c3cc4c(cc3OC)N(C)[C@H]3[C@@](O)(C(=O)OC)[C@H](OC(C)=O)[C@]5(CC)C=CCN6CC[C@]43[C@@H]65)C2)C1 (stereo not given in full),outcome,[12],inactive
CC[C@H](CO)Nc1nc(NCc2ccc(-c3ccccn3)cc2)c2ncn(C(C)C)c2n1,Potency,[1],0.23 µM (active)
same,Potency,[6],inactive
same,Potency,[7],inactive
same,Potency,[8],inactive
same,Potency,[10],inactive
same,Potency,[9],inactive
CC1OC(OCC2OC(OC3CCC4(C)C(CCC5(C)C4CC=C4C6CC(C)(C)CCC6(C(=O)OC6OC(CO)C(O)C(O)C6O)CCC45C)C3(C)CO)C(O)C(O)C2O)C(O)C(O)C1O (stereo not given),"activity change, negative = cell killing",[1],-0.623% [at 9.23 µM] (inactive)
same,Potency,[6],inactive
same,Potency,[7],inactive
same,"activity change, negative = inhibition",[8],-1.2% [at 11.6 µM] (inactive)
same,"activity change, negative = thiol reactive",[10],188% [at 11.5 µM] (inactive)
same,"activity, negative = inhibition",[9],0% [at 11.6 µM] (inactive)
CC(C)CCC[C@@H](C)[C@H]1CC[C@H]2[C@@H]3CC(=O)[C@H]4C[C@@H](O)CC[C@]4(C)[C@H]3CC[C@]12C,Potency,[1],inactive
same,Potency,[6],inactive
same,Potency,[7],inactive
same,Potency,[8],inactive
same,Potency,[10],inactive
same,Potency,[9],inactive
CC(=O)OC1C[C@@]2(C)[C@@H](CC[C@@H](C)[C@]23Cc2c(O)cc4c(c2O3)CNC4=O)C(C)(C)[C@@H]1O (stereo not given in full),Potency,[1],inactive
same,Potency,[6],inactive
same,Potency,[7],inactive
same,Potency,[8],inactive
same,Potency,[10],inactive
same,Potency,[9],inactive
CC(=O)O[C@@H]1[C@@H](O)[C@H](O[C@H]2CC[C@]34C[C@]35CC[C@]3(C)[C@@H]([C@@]6(C)CC[C@@H](C(C)(C)O)O6)[C@@H](O)C[C@@]3(C)[C@@H]5C[C@H](O[C@@H]3O[C@H](CO)[C@@H](O)[C@H](O)[C@H]3O)[C@H]4C2(C)C)OC[C@H]1O,Potency,[1],inactive
same,Potency,[6],inactive
same,Potency,[7],inactive
same,Potency,[8],inactive
same,Potency,[10],inactive
same,Potency,[9],inactive
CC(=O)O[C@@](C)(C(=O)/C=C/C(C)(C)O)[C@H]1[C@H](O)C[C@@]2(C)[C@@H]3CC=C4[C@@H](C=C(O)C(=O)C4(C)C)[C@]3(C)C(=O)C[C@]12C,Potency,[1],0.282 µM (active)
same,Potency,[6],inactive
same,Potency,[7],inactive
same,Potency,[8],inactive
same,Potency,[10],inactive
same,Potency,[9],inactive
C[C@H]1CC(=O)Nc2cccc(-c3cnn(C(C)(C)C)c3)c2N1,Potency,[1],inactive
same,Potency,[6],inactive
same,Potency,[7],inactive
same,Potency,[8],inactive
same,Potency,[10],inactive
same,Potency,[9],inactive
C[C@@H]1CC[C@]2(C(=O)O)CC[C@]3(C)C(=CCC4[C@@]5(C)CC[C@H](O)C(C)(C)C5C(O)C[C@]43C)[C@@H]2[C@]1(C)O (stereo not given in full),Potency,[1],inactive
same,Potency,[6],inactive
same,Potency,[7],inactive
same,Potency,[8],inactive
same,Potency,[10],13 µM (active)
same,Potency,[9],inactive
CC1OC(OC2CCC3(C)C(CCC4(C)C3CC=C3C5CC(C)(C)CCC5(C(=O)OC5OC(CO)C(O)C(O)C5O)CCC34C(=O)O)C2(C)C)C(O)C(O)C1O (stereo not given),Potency,[1],inactive
same,Potency,[6],inactive
same,Potency,[7],inactive
same,Potency,[8],inactive
same,Potency,[10],inactive
same,Potency,[9],inactive
CC1(C)CCC2(C(=O)OC3OC(CO)C(O)C(O)C3O)CCC3(C)C(=CCC4C5(C)CCC(O)C(C)(C(=O)O)C5CCC43C)C2C1O (stereo not given),Potency,[1],inactive
same,Potency,[6],inactive
same,Potency,[7],inactive
same,Potency,[8],inactive
same,Potency,[10],inactive
same,Potency,[9],inactive
C/C=C/C=C/[C@@H]1O[C@](O)([C@H](CC)C(=O)NC/C=C/C=C(\C)[C@@H](OC)[C@@H](C)C2OC(/C=C/C=C/C=C(\C)C(=O)c3c(O)cc[nH]c3=O)[C@H](O)[C@@H]2O)[C@H](O)[C@H](O)C1(C)C (stereo not given in full),Potency,[1],inactive
same,Potency,[6],inactive
same,Potency,[7],inactive
same,Potency,[8],inactive
same,Potency,[10],inactive
same,Potency,[9],inactive
CCCC(=O)NCCc1csc(-c2ccc(Cl)cc2)n1,Potency,[1],18.3 µM (active)
same,Potency,[6],inactive
same,Potency,[7],inactive
same,Potency,[8],inactive
same,Potency,[10],inactive
same,Potency,[9],inactive
